According to PubChem BioAssay (NCI):
This is part of a sample that, as a whole, favours compounds with a hit. Of some 83,000 tested, about 20% had one in any assay.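 Note: values are percent growth. 100 is the growth of untreated cells, values between 100 and 0 indicate rising inhibition; between -100 and 0 indicates cell death.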 Unmarked numbers belong to inactive results. Active and inactive are the calls of the source. The calls were made as follows: active = growth percent below 10; inactive = the rest.

Key:
Assay in all cases: NCI-60 one-dose screen, 48 h (100 = growth as untreated, 0 = no growth, -100 = all killed)
Settings in all cases: 10 µM unless noted
SK-MEL-2 melanoma = system: SK-MEL-2 melanoma
EKVX NSCLC = system: EKVX NSCLC
SN12C renal = system: SN12C renal
UO-31 renal = system: UO-31 renal
TK-10 renal = system: TK-10 renal
A498 renal = system: A498 renal
CCRF-CEM leukemia = system: CCRF-CEM leukemia
MOLT-4 leukemia = system: MOLT-4 leukemia
RPMI-8226 leukemia = system: RPMI-8226 leukemia
OVCAR-8 ovarian = system: OVCAR-8 ovarian
OVCAR-5 ovarian = system: OVCAR-5 ovarian
OVCAR-4 ovarian = system: OVCAR-4 ovarian
SK-OV-3 ovarian = system: SK-OV-3 ovarian
OVCAR-3 ovarian = system: OVCAR-3 ovarian
HS 578T breast = system: HS 578T breast
NCI/ADR-RES ovarian = system: NCI/ADR-RES ovarian
SR leukemia = system: SR leukemia
IGROV1 ovarian = system: IGROV1 ovarian

Structure (SMILES)	growth (SK-MEL-2 melanoma)	growth (EKVX NSCLC)	growth (SN12C renal)	growth (UO-31 renal)	growth (TK-10 renal) [%]	growth (A498 renal)	growth (CCRF-CEM leukemia)	growth (MOLT-4 leukemia)	growth (RPMI-8226 leukemia)	growth (OVCAR-8 ovarian)	growth (OVCAR-5 ovarian) [%]	growth (OVCAR-4 ovarian) [%]	growth (SK-OV-3 ovarian)	growth (OVCAR-3 ovarian)	growth (HS 578T breast)	growth (NCI/ADR-RES ovarian)	growth (SR leukemia)	growth (IGROV1 ovarian)
COc1ccc2c(c1)O/C(=C/c1ccc(OCC(=O)Nc3ccc(S(N)(=O)=O)cc3)cc1)C2=O	97.7%	97.5%	98.1%	85.6%	115	91.5%	94.6%	88.3%	91.3%	98.6%	103	102	102%	104%	99.4%	103%	–	–
CCOC(=O)C1CN(Cc2ccccc2)C(=O)C1=O (stereo unspecified)	114%	110%	108%	64.3%	113	91.6%	–	–	95.6%	107%	95.2	91.9	107%	105%	–	109%	27%	109%
CC(C)(c1ccc(OCC(O)CNCc2ccco2)cc1)c1ccc(OCC(O)CNCc2ccco2)cc1 (stereo unspecified)	94.4%	92.1%	87.6%	66.3%	93.1	68.9%	72.9%	67.1%	64.8%	92.3%	101	96	105%	83%	75.7%	93.2%	–	–
Nc1nccc(=S)[nH]1	97.7%	101%	101%	98.3%	95.6	108%	–	92.8%	96.6%	104%	111	114	102%	109%	103%	107%	87.1%	107%
CCN(CC)CC(=O)Nc1c(C)cccc1C	104%	85.2%	98.8%	83.2%	116	102%	103%	104%	114%	107%	–	104	109%	118%	110%	104%	98.3%	106%
CC(CCC(=O)O)[C@H]1CCC2C3C(=O)C[C@@H]4CC(=O)CC[C@]4(C)C3CC(=O)[C@@]21C (stereo partly specified)	128%	93.6%	93.2%	83.8%	116	88%	103%	96.7%	98.8%	103%	–	112	106%	117%	105%	99.7%	–	105%
Nc1c(C(=O)O)[nH]c(=O)[nH]c1=O	99.5%	105%	98.3%	94.2%	103	106%	–	96.2%	99.9%	108%	105	111	102%	105%	102%	108%	90.2%	112%
Cc1c(C(C)(C)C)cc(C(C)(C)C)c2c1CN(C)CO2	96.7%	105%	107%	97%	102	106%	93.7%	109%	110%	105%	110	105	102%	102%	105%	99.5%	–	114%
COc1cc(C(=O)N2CCN(C(=O)c3cc(OC)c(OCc4ccccc4)cc3N)CC2)c(N)cc1OCc1ccccc1	102%	90.8%	111%	98.3%	131	132%	–	101%	179%	106%	103	103	111%	–	109%	98.7%	81.2%	106%
CC(=O)Nc1ccc(OC(=O)c2ccccc2O)cc1	147%	93.4%	102%	88.7%	128	84.5%	–	96.2%	101%	110%	–	105	105%	110%	99.4%	102%	–	115%
COc1ccccc1NC(=O)COc1ccc(/C=C2/Oc3cc4occc4c(OC)c3C2=O)cc1OC	108%	99.2%	104%	99.9%	119	99%	–	83.4%	66.7%	85.4%	111	112	110%	105%	112%	90.8%	93.5%	–
CC(C)(C)C(=O)Nc1nc2c(s1)CCc1ccn(S(=O)(=O)c3ccccc3)c1-2	81.8%	87.7%	112%	62.7%	82.1	101%	–	70.8%	78.6%	100%	97.7	95.2	96.1%	95.3%	98.6%	85.7%	83.1%	97.3%
OCc1cn(-c2ccc(Cl)cc2)nc1-c1ccc(O)cc1	95.8%	89.7%	94.3%	63.5%	102	96.9%	50.3%	53.6%	97.3%	106%	99.9	91.6	105%	108%	105%	94.7%	–	91.3%
O[C@@H]1CCO[C@H](c2ccc3ccccc3c2)C1	96%	102%	101%	93.4%	93.9	73.3%	–	99.1%	96.4%	106%	110	105	108%	106%	100%	106%	95.7%	107%
Cc1ccc(Cn2cc(COc3ccc4c5ccnc(C)c5n(CCCc5ccccc5)c4c3)nn2)cc1	94.7%	80.7%	94.5%	55.7%	97.8	73.5%	91.9%	78.2%	64.2%	94.2%	103	96	96.9%	92.6%	89.8%	76.4%	–	87.5%
NC(=S)NNC1CCCCC1	97.3%	89.9%	95.7%	72.6%	97.2	100%	84.9%	70.9%	93.9%	91.2%	102	91.1	93.3%	110%	101%	101%	–	96.4%
Cc1c(F)cccc1NC(=O)c1sc2nc3c(cc2c1N)CCCCC3	40.7%	64.7%	84.6%	72.7%	85.3	33.7%	23.6%	30.7%	35.3%	80.3%	90.1	75.6	66.2%	34.6%	54.3%	43.9%	–	53.7%
C#C[C@@]1(O)[C@@H](CO)O[C@@H](n2cc(C(F)(F)F)c3c(N)ncnc32)[C@@H]1O	-52.9% (active)	5.12% (active)	9.05% (active)	-35.4% (active)	12.5	-84.3% (active)	–	-8.68% (active)	-33.6% (active)	2.43% (active)	14.1	15.8	-7.5% (active)	-2.07% (active)	-15.6% (active)	6.08% (active)	-6.19% (active)	2.75% (active)
CCCCCCCCN(CCCCCCCC)CC(O)c1cc(-c2ccccc2)nc2ccc(OC)cc12 (stereo unspecified)	78.1%	94.6%	39.9%	42.4%	91.7	83.4%	–	9.81% (active)	1.99% (active)	8.91% (active)	101	78.4	103%	66.6%	99.1%	13.4%	5.05% (active)	95.8%

Structure (SMILES)	growth (SK-MEL-2 melanoma)	growth (EKVX NSCLC)	growth (SN12C renal)	growth (UO-31 renal)	growth (TK-10 renal) [%]	growth (A498 renal)	growth (CCRF-CEM leukemia)	growth (MOLT-4 leukemia)	growth (RPMI-8226 leukemia)	growth (OVCAR-8 ovarian)	growth (OVCAR-5 ovarian) [%]	growth (OVCAR-4 ovarian) [%]	growth (SK-OV-3 ovarian)	growth (OVCAR-3 ovarian)	growth (HS 578T breast)	growth (NCI/ADR-RES ovarian)	growth (SR leukemia)	growth (IGROV1 ovarian)
Cc1cc(Nc2ccc(Cl)c(Cl)c2)nc(N)n1	102%	54.7%	106%	86.2%	87.3	78.8%	98.5%	78.8%	80.9%	107%	105	92.8	105%	98.9%	92.6%	98.3%	–	114%
C=CC(=O)NC(=O)Nc1ccccc1Cl	86%	94.7%	83.5%	59.8%	45.2	109%	–	39.6%	21.4%	84.5%	111	103	87.3%	68.7%	96.8%	105%	39.8%	88.2%
Cc1c(Cl)ccc2c(C(=O)Cl)cc(-c3ccccc3)nc12	106%	95.6%	99.9%	90.1%	105	84.4%	88.1%	96.2%	92.2%	99.7%	97.1	88.5	99.4%	104%	98.9%	101%	–	107%
COc1ccc(/C=C/C(=O)c2ccc(Oc3ncnc4ccccc34)cc2)cc1OC	89.8%	77.7%	79%	51.1%	96.6	98.9%	46.4%	56.6%	0.391% (active)	85.1%	92.9	70.4	91.1%	43.8%	88.5%	80.3%	–	33.5%
COc1ccc(-c2ccc(NC(=O)Nc3cccc(C(F)(F)F)c3)c(C)n2)cc1	75.9%	41.4%	68%	55.1%	76.7	52.1%	42.9%	33.7%	22.6%	61.9%	83	42.9	82.1%	41.9%	88.9%	53.2%	–	91.3%
OCCOCC(F)(F)F	119%	97.9%	116%	94.1%	116	–	-0.0215% (active)	–	90.2%	116%	96	100	113%	109%	–	106%	78.7%	113%
CCCCCC/C=N/Nc1ccc([N+](=O)[O-])cn1	89.6%	101%	110%	84.6%	94.8	103%	100%	103%	105%	110%	100	118	81.1%	103%	108%	102%	–	105%
CCOc1ccc(NC2=C(Cl)C(=O)c3ccccc3C2=O)cc1	88.2%	87.2%	61%	77.9%	136	80.8%	–	75.7%	41.7%	62.7%	110	91.9	92.1%	43.5%	95.4%	98.5%	-6.21% (active)	0.21% (active)
Cc1nccc2c3ccc(OCc4cn(Cc5ccc(Br)cc5)nn4)cc3n(CCCc3ccccc3)c12	80.7%	85.5%	92.1%	71.2%	101	91%	83.1%	90.8%	72.9%	60.8%	106	50.9	81.6%	82.1%	66.9%	78.8%	–	77.4%
NS(=O)(=O)c1ccc(Nc2nc(O)c(/C=C3\C=Nc4ccccc43)s2)cc1	103%	98.2%	91.1%	70.7%	112	106%	–	95.4%	95%	94.5%	111	125	102%	102%	87.5%	101%	99.2%	92.5%
Cc1c(NC(=O)c2sc3nc4c(cc3c2N)CN(Cc2ccccc2)CC4)cccc1C(F)(F)F	49.5%	62.1%	55.2%	65.6%	96	52%	15.6%	25.9%	36.3%	63.1%	79.6	60	77.8%	6.31% (active)	31%	43.7%	–	51%
Nn1c(CN2CCN(c3cc4c(cc3F)c(=O)c(C(=O)O)cn4C3CC3)CC2)n[nH]c1=S	95.9%	102%	95.7%	91.7%	93.8	97.7%	–	103%	102%	106%	108	102	107%	103%	108%	106%	99.1%	97.3%
C/C(=N\N=C1/SCC(=O)N1c1ccccc1)c1ccco1	91.6%	105%	131%	84.9%	96.9	89.2%	-63.9% (active)	112%	72.2%	103%	117	146	115%	–	104%	104%	–	60.8%
O=C1C(Cl)=C(Nc2cccc3cc4ccccc4nc23)C(=O)c2ccccc21	44.2%	71.9%	45.1%	25.7%	54.5	46.5%	–	25.9%	48.7%	32.6%	53.8	55.4	44.3%	64.4%	95.2%	42.8%	45.1%	–
COc1cc([C@@H]2c3cc4c(cc3C(OC3O[C@@H]5COC(C)O[C@H]5[C@H](O)[C@H]3O)C3COC(=O)[C@@H]32)OCO4)cc(OC)c1O (stereo partly specified)	74.6%	57.8%	13%	64.3%	72.5	36.2%	6.56% (active)	2.96% (active)	37.4%	26.9%	–	88.3	35%	37.1%	59.3%	90.4%	-3.83% (active)	65.4%
COc1ccc(Cl)cc1NC(=O)c1cc2c([nH]1)-c1nc(N)sc1CCC2	98%	92.5%	97.4%	79.4%	97.8	95.9%	86.7%	62%	108%	101%	103	111	98.4%	106%	108%	92.7%	–	106%
COc1cc(C(=O)NNC(=O)c2ccccc2O)cc(OC)c1OC	80.2%	103%	98.4%	74.3%	85.6	75.8%	89.4%	74.6%	86.8%	82.9%	103	110	87.8%	109%	95.1%	94.5%	–	98.8%
CCCC(C)(C)COC(=O)c1cccc(N)c1	88%	101%	98.4%	69.2%	84.5	88.6%	88.5%	56%	108%	84.2%	114	117	94.1%	102%	99.3%	102%	–	103%
